Assay results taken from PubChem BioAssay AID1985 (Southern Research Specialized Biocontainment Screening …, 2009).
In all, about 2,300 compounds went through this assay and about 1,000 (43%) were called active. How the calls were made is not given here. So high a share suggests a set chosen from earlier hits. This is one part of the list. Measured potencies and affinities stand elsewhere.

Test: PhoP regulon inhibitor project modified counter assay, GFP fluorescence readout, dose response (AID 1985)
Conditions: S. Typhi, 4 h; series mostly up to 150 µM

Row | Compound | outcome
1 | Cc1ccc(CCNC(=O)C2CCN(S(=O)(=O)N3CCCC3)CC2)cc1 | inactive
2 | O=C1C=C(c2ccc(Cl)cc2)C(=O)N1Nc1ccccc1 | inactive
3 | CCCn1c(SCc2ccc(Cl)cc2)nc2c1c(=O)[nH]c(=O)n2C | inactive
4 | CN1CCCN(C(c2ccccc2)c2ccc(Cl)cc2)CC1 (configuration not stated) | inactive
5 | Cc1c(C(=O)Nc2ccncc2)sc2nc(-c3ccc(F)cc3)cn12 | inactive
6 | COc1cccc(CNc2nn[nH]n2)c1OC | inactive
7 | Fc1ccc(NC(=S)NCc2ccccc2Cl)cc1 | inactive
8 | COc1ccccc1CNC(=O)COC(=O)CCC(=O)c1cccs1 | inactive
9 | Clc1ccc(CNCc2cccs2)cc1Cl | inactive
10 | Fc1ccccc1CSc1ccc(-c2ccco2)nn1 | inactive
11 | O=C(O)CCSCc1ccccc1F | inactive
12 | COc1ccc2[nH]cc(CC(=O)O)c2c1 | inactive
13 | COc1ccc(C2=NN3C(C2)c2ccccc2OC3c2cccs2)cc1 (configuration not stated) | inactive
14 | O=C(O)COc1ccccc1/C=N/NC(=O)c1cccc(S(=O)(=O)N2CCOCC2)c1 | inactive
15 | O=C(CSc1cccc2cccnc12)Nc1ccc(S(=O)(=O)N2CCOCC2)cc1 | inactive
16 | O=[N+]([O-])c1ccc(-c2cnc(NO)nc2)cc1 | inactive
17 | Cn1c(-c2ccc(Cl)cc2)cnc1N | inactive
18 | COc1cccc(C(=O)N(CN2CCCC2=O)c2cc(C)on2)c1 | inactive
19 | N#Cc1ccc(C2=NC(C(F)(F)F)(C(F)(F)F)c3c(n(Cc4ccco4)c(=O)[nH]c3=O)N2)cc1 | inactive
20 | COc1ccc(NC(=O)C2CCCN(C(=O)NC3CCCCC3)C2)cc1OC (configuration not stated) | inactive
21 | Cc1ccc(S(=O)(=O)NCC(=O)OCN2C(=O)c3ccccc3C2=O)cc1 | inactive
22 | CCN1CCN(c2nc3ccccc3nc2C(C#N)S(=O)(=O)c2ccc(C)cc2)CC1 (configuration not stated) | inactive
23 | COc1ccc(-c2cc(=NCC(=O)O)c3ccccc3o2)cc1 | inactive
24 | CCOC(=O)C(NC(C)=O)(Nc1cccc(F)c1)C(F)(F)F (configuration not stated) | inactive
25 | O=C(Nc1cccc(F)c1)NC1CCCCC1 | inactive
26 | CC(=O)Nc1cccc(NC(=O)Nc2ccc(C)c(Cl)c2)c1 | inactive
27 | Cc1nc(NC2=NCN(CCCN3CCOCC3)CN2)nc2c(C)cccc12 | inactive
